Source: PubChem BioAssay AID686979 (National Center for Advancing Translational Sciences (NCATS), 2013)
Values joined by “and” are separate entries in the source; they are usually repeats but may differ in a detail not shown here. Identical values can stand only once. In all, about 420,000 compounds went through this assay and about 50,000 (12%) were called active. A call without a number means that no potency is given here. Not shown: some 26% with an inconclusive outcome. This is one part of a sample in which actives are shown more often than they occur. The call rests on the fitted dose curve; in most records, active means well fitted inhibition curve with a large enough effect; inconclusive means small, poorly fitted or top-dose-only effect; inactive means flat fitted curve, though single readings scatter.

Experiment: qHTS for Inhibitors of human tyrosyl-DNA phosphodiesterase 1 (TDP1): qHTS in cells in presence of CPT; further: nearly all actives have a fitted effect of over 55% in size
Details: chicken DT40 Tdp1-/-;hTDP1 cells + 20 nM CPT, ATP luminescence, 48 h; series mostly up to 46.2 µM
Procedure, shortened: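 Cell growth measured by CellTiter-Glo luminescence after a minimum 48 h, 37 C compound exposure with 20 nM CPT in Tdp1-knockout DT40 cells stably expressing hTDP1, seeded 400/well; qHTS titration format.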
Potency means the concentration at half of the fitted maximal effect.

Row | SMILES | Potency
1 | Cc1ccc(N2C(=O)C3C4C=CC(CC4)C3C2=O)cc1Cl (stereo not given) | inactive
2 | CCOC(=O)CSc1nc2c(sc(=S)n2CCc2ccccc2)c(=O)n1Cc1ccco1 | 20.6 µM (active)
3 | CCOC(=O)N1CCN(S(=O)(=O)c2ccc(C(=O)Nc3ccc(F)cc3F)cc2)CC1 | 2.59 µM (active)
4 | CCN1C[C@@H]2[C@@H]3C(=O)N(Cc4ccccc4)C(=O)[C@@H]3[C@](C)(C1=O)N2C(=O)c1ccc(C(C)(C)C)cc1 | inactive
5 | c1ccc(C2CNCc3c2ccc2ccccc32)cc1 (stereo not given) | 14.6 µM (active)
6 | COc1ccc(-n2c(=O)c3sc4ccccc4c3n(CC(=O)Nc3cccc(C)c3)c2=O)cc1 | inactive
7 | COc1ccc(CCNC(=O)COc2ccc3c(c2)OCO3)cc1 | inactive
8 | CN(C)C(=O)c1ccc(NC(=O)c2ccccc2-c2ccccc2)cc1 | inactive
9 | Cc1ccc(C(=O)O)cc1N1C(=O)CCCC1=O | inactive
10 | CC(C)(C)C(=O)Nc1c(Br)c(C2CC2)nn1-c1ccccc1 | inactive
11 | O=C(Oc1ccc(-c2nc(-c3ccccn3)no2)cc1)c1ccccc1 | 8.2 µM (active)
12 | O=C(COC(=O)c1ccccc1)Nc1cccc(S(=O)(=O)N2CCOCC2)c1 | inactive
13 | CCCCCc1ccc(-c2ccc(C(=O)O)cc2)nc1 | inactive
14 | Cc1ccc(NC(=O)C(c2ccccc2)N2CCN(C(=O)c3ccco3)CC2)cc1 (stereo not given) | inactive
15 | O=C(Nc1ccc(-n2cccn2)cc1)C1CCN(Cc2ccsc2)CC1 | inactive
16 | COc1cc(-c2nc(S(=O)(=O)c3ccc(Cl)cc3)c(N(C)C)o2)cc(OC)c1OC | inactive
17 | COc1ccc(NC(=O)N2CCCC2C(=O)NCc2ccccc2Cl)cc1 (stereo not given) | inactive
18 | Cc1cccc(C)c1NC(=O)C(Cl)C(=O)c1ccccc1 (stereo not given) | 5.17 µM (active)
19 | CC(C)N(C(=O)CSc1nnc(NC2CC2)s1)c1ccccc1 | inactive
20 | COc1ccc(-c2[nH]ncc2CN(C)Cc2c(C)n[nH]c2C)c(OC)c1 | inactive
21 | CCC(=O)c1ccc(OCC(=O)Nc2ccc3nc(C)sc3c2)cc1 | 16.4 µM (active)
22 | C[C@@H]1CC2=C(C(=O)OC(C)(C)O2)[C@@H](C2CC2)O1 | inactive
23 | CCc1cccc(C)c1NS(=O)(=O)c1c(C)nc2sccn2c1=O | inactive
24 | C=C(C)C1CC=C(CO)CC1 (stereo not given) | inactive
25 | CN1CCN(NC(=O)Nc2ccc(Br)cc2)CC1 | inactive

Row | SMILES | Potency
26 | COc1cccc(C(=O)Nc2c3c(nn2-c2cccc(C)c2C)CS(=O)(=O)C3)c1OC | 35.5 µM (active)
27 | COC(=O)c1ccc(CSc2nc3cc(Cl)ccc3o2)cc1 | inactive
28 | COc1ccc(-c2nc3n(c(=O)c2C#N)CCS3)c(OC)c1 | inactive
29 | Cc1cnc(NC(=O)Cn2cnc3c2c(=O)n(C)c(=O)n3C)s1 | inactive
30 | COc1cc(NC(=O)C2=CC(c3ccco3)=NS(=O)(=O)N2C)cc(OC)c1OC | inactive
31 | O=C1c2cccnc2C(=O)N1Cc1cccs1 | inactive
32 | O=C(COc1ccc(F)cc1)N(CC1=CCS(=O)(=O)C1)c1ccccc1 | inactive
33 | CCN(CC)CCNC(=O)CCCCCn1c(=O)[nH]c2cc(C(=O)OC)ccc2c1=O | inactive
34 | OCCCC1CCCCN1Cc1nc(Cc2ccccc2Cl)no1 (stereo not given) | inactive
35 | CC1CC(NC(=S)N(C)C)CC(C)(C)C1 (stereo not given) | inactive
36 | Cc1ccc2c(C)c(C(=O)N3CCC(N4CCC(C(=O)NC5CC5)CC4)CC3)oc2c1 | inactive
37 | CC(=O)Nc1ccc(NC(=O)CS(=O)(=O)c2cn(CC(=O)N3CCCCC3)c3ccccc23)cc1 | inactive
38 | CSc1ncc(C(=O)NCCCc2ccccc2)c(C)n1 | inactive
39 | COc1cc(NC(=O)c2cncc(-c3ccc(C#N)cc3)c2)cc(C(=O)Nc2cccc(C(F)(F)F)c2)c1 | 8.2 µM (active) and 16.4 µM (active)
40 | Cc1cc(C)c(C)c(S(=O)(=O)N[C@@H](C)C(=O)OC(C)C(=O)NC(N)=O)c1C (stereo not given in full) | inactive
41 | CCOC(=O)c1ccc(CS(=O)c2ccc(Cl)cc2)o1 (stereo not given) | inactive
42 | COC(=O)C(C)Oc1ccc2c(c1)O/C(=C\c1cccc(Br)c1)C2=O (stereo not given) | inactive
43 | Nc1c(C(=O)OCC(=O)Nc2ccc(OC(F)F)cc2)[nH]c(=O)[nH]c1=O | inactive
44 | COc1cc(C(c2c(NC(=O)c3ccco3)sc(C)c2C)N2CCOCC2)cc(OC)c1OC (stereo not given) | 23.1 µM (active)
45 | COC(=O)c1c(C)cc(O)c(C)c1O | inactive
46 | CN(CC(=O)NCc1ccncc1)S(=O)(=O)c1ccc(Br)cc1 | inactive
47 | c1csc(-c2nnc(COc3ncnc4sccc34)o2)c1 | inactive
48 | COc1ccc(N(CC(=O)NCC2CCCO2)C(=O)CCC(=O)Nc2nccs2)c(OC)c1 (stereo not given) | inactive
49 | O=C(CNC(=O)c1cccs1)N/N=C/c1cccc(Br)c1 | inactive
50 | CCOc1cccc2cc(-c3cn4c(n3)sc3cc(C)ccc34)c(=O)oc12 | inactive

Row | SMILES | Potency
51 | O=C(COc1cc2oc(=O)c3c(c2cc1Cl)CCC3)NCCCN1CCOCC1 | inactive
52 | Nc1nc2cc(Cl)ccc2n1N | inactive
53 | CC(=O)Nc1ccc(C(=O)NNC(=O)CCCCC(=O)NNC(=O)c2ccc(NC(C)=O)cc2)cc1 | inactive
54 | Cc1cc(C)c(NC(=O)CN2CCOCCOCCOCCOCC2)c(C)c1 | inactive
55 | CC(C)(C)NC(=O)COc1ccc(CNc2ccc3[nH]c(=O)[nH]c3c2)cc1 | inactive
56 | Cc1ccc(S(=O)(=O)N2[C@@H](c3cccc4ccccc34)C(C(=O)O)=C[C@H]2C(C)(C)C)cc1 | inactive
57 | CCOc1ccc(NC(=O)c2cccc3c2C(=O)N(CC2CCCO2)C3)cc1 (stereo not given) | inactive
58 | CCOc1ccc(CN2CCN(Cc3ccc(C)o3)CC2CCO)cc1 (stereo not given) | inactive
59 | CCOC(=O)C(=CNNc1ccsc1C(=O)OC)C(=O)OCC | 18.4 µM (active)
60 | Cn1c(=O)c2c(nc(OCc3cccnc3)n2Cc2ccccc2)n(C)c1=O | 11.6 µM (active)
61 | CC(=O)NCC(=O)N1CCCC(C(=O)c2ccc3c4c(cccc24)CC3)C1 (stereo not given) | inactive
62 | Cc1cc(C)cc(OCC(=O)Nc2ccc(N3CCOCC3)cc2N2CCOCC2)c1 | 20.6 µM (active)
63 | CCOc1ncccc1C(=O)OCC(=O)N1c2ccccc2CC1C (stereo not given) | inactive
64 | Cc1ccc(C)c(S(=O)(=O)N2CCN(c3ncnc4sccc34)CC2)c1 | 11.6 µM (active)
65 | CCc1ccccc1N1C(=O)C2C3CC(=O)C(c4ccccc43)C2C1=O (stereo not given) | inactive
66 | COC1=NC2=NCCN2C(OC)=N1 | inactive
67 | COc1cccc(C(=O)NCC(=O)OCc2cc(=O)n3ccsc3n2)c1 | inactive
68 | CC(=O)NCCC(=O)Nc1cc(S(=O)(=O)N2CCOCC2)ccc1N1CCOCC1 | inactive
69 | O=C(Cn1cc(C(F)(F)F)ccc1=O)Nc1ccc2c(c1)OCCO2 | inactive
70 | Cc1c(Cl)cccc1NC(=O)CCS(=O)(=O)c1ccc2c(c1)oc(=O)n2C | inactive
71 | Cc1c(NC(=O)C(C)(C)C)cccc1-c1nc2ccccc2s1 | 13 µM (active)
72 | COC(=O)C1(C)NC(c2ccc(F)cc2)C2C(=O)N(c3ccccc3)C(=O)C21 (stereo not given) | inactive
73 | CCCCn1c(N)c(N(CCOC)C(=O)CSCC(=O)Nc2cccc(C)c2)c(=O)[nH]c1=O | inactive
74 | O=S(=O)(c1ccc(-c2ccno2)s1)N1CCCCC1 | inactive
75 | COc1ccc(C(=O)c2oc3ccc(Br)cc3c2NC(C)=O)cc1 | inactive

Row | SMILES | Potency
76 | Cc1[nH]c(C)c(S(=O)(=O)N2CCN(c3cccc(C(F)(F)F)c3)CC2)c1C(=O)N1CCCC1 | 18.4 µM (active)
77 | CC(NCC(=O)Nc1ccccc1C(=O)NC1CC1)c1ccccc1Cl (stereo not given) | inactive
78 | CC(C)(C)NC(=O)NC(=O)COC(=O)C1c2ccccc2Oc2ccccc21 | inactive
79 | CC1(C)CCc2cc(S(=O)(=O)N3CCN(c4nc(-c5cccs5)nc5ccccc45)CC3)ccc2O1 | inactive
80 | O=C(CC(NC(=O)c1ccccc1)c1ccccc1)Nc1ccc(F)c(F)c1 (stereo not given) | inactive
81 | COc1cc(C(=O)NC(=S)NCc2ccco2)cc(OC)c1OC | 18.4 µM (active)
82 | CSc1ccc(CCNC(=O)CS(=O)(=O)Cc2nc(-c3ccccc3F)oc2C)cc1 | inactive
83 | O=C(NCCOc1ccccc1)c1ccccc1 | inactive
84 | O=S(=O)(c1ccc(Br)cc1)c1nnn2c1nc(NC1CCCCCC1)c1sccc12 | inactive
85 | Cc1ccc(S(=O)(=O)N2CCN(c3ncnc4ccccc34)CC2)cc1 | 461 nM (active) and 1.58 µM (active)
86 | O=C1CC(c2ccccc2)C(=O)N2C(=O)CC(c3ccccc3)C(=O)N12 (stereo not given) | inactive
87 | COc1cccc(NC(=O)NCCN2CCCCC2)c1 | inactive
88 | O=C(CC12CC3CC(CC(C3)C1)C2)NCc1ccco1 | inactive
89 | COc1ccc2[nH]c3c(c2c1)CCN1C(=O)C(CC(=O)NCc2cccc(C(F)(F)F)c2)C[C@H](C(=O)N2CCOCC2)[C@@]31C (stereo not given in full) | inactive
90 | Cc1ccc(CNC(=O)Cn2c(=O)ccc3cc(S(=O)(=O)N4CCCC4)ccc32)cc1 | inactive
91 | Cc1ccc(CNC(=O)CSc2c(C)cnc3c2c(=O)n(C)c(=O)n3C)cc1 | inactive
92 | CC(=O)NC1CCN(CC(=O)Nc2nccs2)CC1 | inactive
93 | COc1ccc(S(=O)(=O)NCC(=O)NCc2cc(=O)n(C)c(=O)n2C)cc1F | inactive
94 | CC(=O)O[C@H]1c2ccccc2-c2ccccc2[C@@H]1OC(C)=O | inactive
95 | CCN(CCCNC(=O)c1cc(Nc2ccc(OC)cc2)nc2ccccc12)c1cccc(C)c1 | 20.6 µM (active)
96 | O=C(CN1CCN(Cc2ccccc2)CC1)NC(c1ccccc1)c1ccccc1 | 14.6 µM (active)
97 | O=c1[nH]c2cccnc2n1-c1ccc([N+](=O)[O-])cc1 | inactive
98 | COc1ccc(C(=O)NC(=S)NNC(=O)CCc2ccccc2)cc1 | 8.2 µM (active)
99 | O=C(CN1CCN(c2ncc(C(F)(F)F)cc2Cl)CC1)Nc1ccc2c(c1)OCO2 | inactive
100 | Cc1cccc(-n2ncc(C(=O)N3CCC(C)CC3)c2C2CCN(C(=O)OC(C)(C)C)CC2)c1 | inactive
